Screens: PubChem BioAssay, several laboratories
Compounds with a hit are over-represented: about 1.1% of the library has one in this group of screens.
beta cell repl = inducers of MIN6 beta-cell proliferation, primary screen, ATP luminescence, uHTS; proliferation, % at 10 µM; MIN6 cells proliferation, ATPlite luminescence, 48 h; cells starved in 0.2% serum; 100% = growth in 10% serum; actives 0.29% (n = 330,000);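 active means compounds whose signal lies at least 3.5 SD above the mean of all wells on their plate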
A3A deaminase = APOBEC3A ssDNA deaminase inhibitors, primary screen, selectivity assay for APOBEC3G inhibitor project, biochemical, FAM/TAMRA oligo cleavage fluorescence; DNA dC->dU-editing enzyme APOBEC-3A (Homo sapiens), P31941; actives 0.41% (n = 330,000); recombinant A3A, FAM/TAMRA ssDNA deamination fluorescence; inhibition, % at 20 µM; AID 493011, 2011;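 active means at least 40% inhibition at 20 µM here, with at most 30% in a related deaminase screen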
Target sequence (P31941 whole entry, looked up): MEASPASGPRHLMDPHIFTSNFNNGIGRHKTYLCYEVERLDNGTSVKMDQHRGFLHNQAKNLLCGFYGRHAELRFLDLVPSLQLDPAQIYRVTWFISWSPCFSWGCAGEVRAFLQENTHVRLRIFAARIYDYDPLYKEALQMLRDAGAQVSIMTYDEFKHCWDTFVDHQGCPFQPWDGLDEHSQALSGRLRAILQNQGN
A3G deaminase = APOBEC3G DNA deaminase inhibitors, primary screen, biochemical, fluorescence, single-stranded DNA substrate, uHTS | inhibition, % at 20 µM | actives 0.28% (n = 330,000) | recombinant A3G, ssDNA deamination FAM/TAMRA fluorescence | DNA dC->dU-editing enzyme APOBEC-3G (Homo sapiens), Q9HC16;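 active means inhibition of at least 40% at 20 µM, with no more than 30% in the related APOBEC3A deaminase screen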
Bfl-1 A1 inh = caspase 3/7 activation in MEF A1-2A-BIM cells, primary screen, A1 inhibitor project, cell-based, luminescence, HTS; caspase activation, % (no concentration beside the values); Caspase-Glo 3/7 luminescence, 3 h; percent of clofoctol response, vehicle zero; AID 2462, 2010; actives 0.066% (n = 330,000);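 active means over half of replicate activation scores above 10%, or exactly half above 10 with the replicate mean above 10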
A3G conf = APOBEC3G deaminase inhibitor retest, confirmation, biochemical, fluorescence, single-stranded DNA substrate, single concentration; shares compounds with A3G deaminase; recombinant A3G ssDNA deaminase, UDG/FAM-TAMRA fluorescence; inhibition, % at 20 µM; actives 72% (n = 890); AID 493152, 2011;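 active means inhibition reaching a set limit in any replicate at 20 µM, the limit being 80% of the first screen's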
UDG A3G counter = E. coli UDG inhibitors, confirmation, counter-screen for APOBEC3G inhibitor project, biochemical, single concentration, fluorescence, FAM/TAMRA oligo. shares compounds with A3G deaminase. 710 tested, under 10 active. inhibition, % at 20 µM. UDG counterscreen;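 active means compounds giving 40% or more inhibition at 20 µM in any one of the three replicates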;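 further: inhibitors lower the FAM signal released by uracil excision and alkaline cleavage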
Target sequence (P12295 whole entry, looked up): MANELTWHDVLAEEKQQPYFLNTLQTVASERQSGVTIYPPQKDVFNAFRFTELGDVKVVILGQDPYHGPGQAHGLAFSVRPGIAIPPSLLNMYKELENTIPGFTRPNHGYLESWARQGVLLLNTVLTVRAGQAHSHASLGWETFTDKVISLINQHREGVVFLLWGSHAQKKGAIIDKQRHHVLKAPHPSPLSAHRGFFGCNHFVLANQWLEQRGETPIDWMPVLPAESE
A number is an active result; - = inactive; ? = inconclusive; . = no result shown; + = active, no number.

SMILES	beta cell repl	A3A deaminase	A3G deaminase	Bfl-1 A1 inh	A3G conf	UDG A3G counter
COc1cc([N+](=O)[O-])ccc1NC(=O)CSc1nncn1-c1cccnc1	-	-	-	-	.	.
Cc1ccc(-c2n[nH]c(=S)n2/N=C\c2ccco2)cc1	-	-	42.4	-	75.6	-
COCCCNC(=S)Nc1ccc(C)cc1	-	-	-	-	.	.
COc1cccc(/C=N/n2c(-c3cc(C)[nH]n3)n[nH]c2=S)c1	-	-	49	-	83	-
COc1cc(CNCc2cc(OC)c(OC)c(OC)c2)cc(OC)c1	-	-	-	-	.	.
O=C1C(=O)N(CCO)C(c2ccc(Br)cc2)/C1=C(\O)c1ccccc1 (stereo not drawn)	-	-	44.8	-	-	-
COC(=O)C1=C(C)N(Cc2ccccc2)C(=NCc2cc(OC)c(OC)c(OC)c2)N[C@H]1c1cccc(F)c1	-	-	-	-	.	.
S=c1nc[nH]c2c1[nH]c1ccccc12	-	-	48	-	71	-
COc1ccccc1NS(=O)(=O)c1cc(NC(=O)c2cc[n+]([O-])cc2)ccc1N1CCCC1	-	-	44.5	-	33.9	-
CC[n+]1c(C)sc2sc3ccccc3c21	-	-	55.0	-	67.3	.
O=C(COc1cccc(C(F)(F)F)c1)NCC(c1ccco1)N1CCCCC1 (stereo not drawn)	-	-	-	-	.	.
O=c1c2ccccc2sn1-c1ccccc1	-	-	87	-	91	-
O=C(Nc1cc(S(=O)(=O)Nc2ccc(Cl)cc2)ccc1O)c1ccc(S(=O)(=O)N2CCCCCC2)cc1	-	-	53	-	44	-
COCCCNC(=S)NNC(=S)Nc1ccc(F)cc1F	-	-	55	-	86	-
CCOC(=O)C1=C(C)N(c2ccc(C)cc2)C(=O)/C1=C\c1ccc(O)c(OC)c1	-	-	77	-	-	.
Cn1nnnc1SCC(=O)N1N=C(c2ccc(Cl)cc2)CC1c1ccco1 (stereo not drawn)	-	-	-	-	.	.
CN(C)S(=O)(=O)c1cccc(-n2sc3ccccc3c2=O)c1	-	-	85	-	93	-
Cc1ccc(N2CC(C(=O)Nc3cccnc3)CC2=O)cc1C (stereo not drawn)	-	-	-	-	.	.
CCCc1cc(=O)oc2c(C)c(OCC(=O)Nc3cccnc3)ccc12	-	-	-	?	.	.
CCn1c(-c2cccc(Cl)c2)n[nH]c1=S	-	-	47	-	77	-
CON(C)S(=O)(=O)c1cccc(C(=O)Nc2ccc(S(=O)(=O)NC3=NCCCCC3)cc2)c1	-	-	-	.	.	.
CCOC(=O)c1c(NC(=O)CSc2nnnn2-c2ccc(OC)cc2)sc(C)c1C	-	-	45.3	-	77.4	-
COc1ccc(Cl)cc1NC(=O)NC1CCCCC1	-	-	46.1	-	27.3	-
CCNc1nc(NCC)n2c(SCC(=O)Nc3ccc(CC)cc3)nnc2n1	-	-	49	-	47	-
O=S(=O)(NC1CC(NS(=O)(=O)OCC(Cl)(Cl)Cl)C2CCCCC12)OCC(Cl)(Cl)Cl (stereo not drawn)	-	-	-	-	.	.
SMILES	beta cell repl	A3A deaminase	A3G deaminase	Bfl-1 A1 inh	A3G conf	UDG A3G counter
Cc1nc(SCc2ccc(O)c([N+](=O)[O-])c2)c([N+](=O)[O-])[nH]1	-	-	63	-	58	-
S=C(Nc1ccc(Br)cc1Cl)NN1CCOCC1	-	-	60.5	-	-	.
COC(=O)c1ccc(CNC(=O)c2ccc(NS(=O)(=O)c3ccc4[nH]c(=O)[nH]c4c3)cc2)cc1	-	-	-	-	.	.
O=C1c2ccccc2C(=O)N1c1cccc(-c2nc3ccccc3o2)c1	-	-	-	-	.	.
COc1ccc2cc(Br)ccc2c1CC(=O)NCCCN1CCOCC1	-	-	-	-	.	.
COc1ccccc1NS(=O)(=O)c1cc(NC(=O)c2sccc2C)ccc1N1CCCC1	-	-	42.1	-	+	-
Brc1ccccc1-c1nnc2sc(-c3ccc4c(c3)OCCO4)nn12	-	-	-	-	.	.
O=C(COc1ccccc1[N+](=O)[O-])Nc1ccc2oc(=O)ccc2c1	-	-	-	?	.	.
